# Data from PubChem BioAssay.
# Active and inactive are the calls of the source. Unless noted, how the calls were made is not given here.
# Tests used:
# [1] = test system: Wnt5a (protein binding on small-molecule microarray); experiment: Wnt5a binders on small-molecule microarray, primary screen, biophysical, 635/667 nm fluorescence (AID 1142); conditions: 635 nm fluorescence, higher = more signal;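 further: fluorescence read at 667 nm with signal to noise per printed feature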
# [2] = cell viability in Huh7 cells, primary screen, cytotoxicity control for HCV replication inhibitor project, CellTiter-Glo luminescence, basal, 48 h (AID 1143); conditions: Huh7 HCV replicon, higher = more signal, called active from +8 up or from −8 down;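 further: Huh7 hepatoma cells carrying a hepatitis C replication reporter with no stimulus; test concentration not given here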
# [3] = P. aeruginosa biofilm formation inhibitors, primary screen, PAO1 strain, BacTiter-Glo luminescence, LB-PBS (AID 1144); conditions: 12 h, higher = more signal
# [4] = CREB reporter modulators without forskolin, primary screen, cell-based, PC12, CRE-LacZ reporter, unstimulated (AID 1145); conditions: no forskolin, luminescence, 4.5 h, higher = more signal, called active from +8 up or from −8 down
# [5] = CREB reporter modulators under forskolin, primary screen, cell-based, PC12, CRE-LacZ reporter, forskolin-stimulated (AID 1146); conditions: luminescence, 4.5 h, higher = more signal, called active from +8 up or from −8 down;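 further: PC12 cells with 6xCRE LacZ reporter stimulated by forskolin 10 µM; beta-galactosidase reporter signal reflecting CREB driven transcription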
# [6] = target: Streptavidin (Streptomyces avidinii) (UniProt P22629); experiment: streptavidin binders on small-molecule microarray, primary screen, artefact control for SMM compound annotation, biophysical, 635/667 nm fluorescence (AID 1147); conditions: streptavidin binding, higher = more signal;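 further: signal reflects streptavidin binding to arrayed compounds as a control protein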
# [7] = small-molecule binders of probe aInhba, primary screen, biochemical, small-molecule microarray, 635/667 nm fluorescence (AID 1148); conditions: higher = more signal;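 further: score merges 667nm spot fluorescence with signal-to-noise for antibody binding to printed compounds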
# Torsin-1A (Homo sapiens) [8] = target: Torsin-1A (Homo sapiens) (UniProt O14656); experiment: torsin A binders from cell lysate, primary screen, small-molecule microarray, wild-type, 635/667 nm (AID 1149); conditions: COS7 hTOR1A-WT lysate, 635 nm fluorescence, higher = more signal
# Torsin-1A (Homo sapiens) [9] = target: Torsin-1A (Homo sapiens) (UniProt O14656); experiment: small-molecule binders of mutant TOR1A in lysate, primary screen, cell lysate, small-molecule microarray, COS7 lysate, 635/667 nm fluorescence (AID 1150); conditions: COS7 hTOR1A mutant lysate, 635 nm fluorescence, higher = more signal;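 further: score pools 667 nm emission and signal to noise measuring lysate protein binding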
# [10] = test system: Sonic hedgehog protein (Shh); experiment: small-molecule binders of Shh protein, primary screen, biochemical, small-molecule microarray, 635/667 nm fluorescence (AID 1151); conditions: small-molecule microarray binding, 635 nm fluorescence; higher = more signal;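 further: Shh protein binding to compounds spotted on small-molecule microarray slides; score combines spot fluorescence intensity with signal-to-noise across triplicate slides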
# [11] = E. coli DRC41 culture turbidity changes, primary screen, E. coli filamentation inducer project, strain DRC41, OD650, 48 h (AID 1152);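 further: E. coli MC1000 strain DRC41 lacking acrAB efflux pump and sulA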; conditions: E. coli DRC41 (acrAB sulA), higher = more signal, called active from +8 up or from −8 down
# [12] = small-molecule binders of probe aLefty1, primary screen, biochemical, small-molecule microarray, 635/667 nm fluorescence (AID 1153); conditions: higher = more signal;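 further: score merges spot fluorescence with signal-to-noise ratio from the scanned slide images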
# [13] = PSAC antagonists in infected red cells, primary screen, cell-based, P. falciparum Indochina, OD700, 1 h (AID 1154); conditions: P. falciparum Indochina infected RBC osmotic lysis, higher = more signal, called active from +8 up or from −8 down
# [14] = PSAC antagonists in infected red cells, primary screen, cell-based, P. falciparum Indochina, OD700, 2 h (AID 1155);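 further: lysis reports solute entry through the parasite surface anion channel PSAC; channel blockers reduce lysis of infected cells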; conditions: P. falciparum Indochina infected erythrocytes, osmotic lysis OD700; higher = more signal, called active from +8 up or from −8 down
# [15] = osmotic lysis modulators in infected erythrocytes, primary screen, PSAC antagonist project, cell-based, P. falciparum Indochina, OD700, 3 h (AID 1156); conditions: higher = more signal, called active from +8 up or from −8 down
# [16] = PSAC antagonists in infected red cells, primary screen, cell-based, P. falciparum Indochina, OD700, 18 h (AID 1157); conditions: P. falciparum Indochina infected erythrocytes, osmotic lysis OD700, 18 h; higher = more signal, called active from +8 up or from −8 down
# [17] = modulators of S6 phosphorylation in cells, primary screen, cell-based, A549, cytoblot, luminescence, serum-stimulated (AID 1158); conditions: A549 phospho-S6 cytoblot, 5 h, higher = more signal;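 further: serum-stimulated A549 lung adenocarcinoma cells; signal is phosphorylated S6 detected by cytoblot immunostaining with HRP secondary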
# [18] = target: NADPH oxidase 2 (Homo sapiens) (UniProt P04839); experiment: NOX2-dependent H2O2 signal modulators, primary screen, NOX inhibitor project, cell-based, HEK293-NOX2, PMA-stimulated, Amplex Red fluorescence (AID 1159); conditions: 45 min, higher = more signal, called active from +8 up or from −8 down; further: test concentration not given here
# [19] = target: NADPH oxidase 4 (Homo sapiens) (UniProt Q9NPH5); experiment: NOX4-dependent H2O2 signal modulators, primary screen, NOX inhibitor project, cell-based, HEK293-NOX4, tetracycline-induced, Amplex Red fluorescence (AID 1160); conditions: 45 min, higher = more signal, called active from +8 up or from −8 down
# [20] = target: NADPH oxidase 5 (Homo sapiens) (UniProt Q96PH1); experiment: NOX5-dependent H2O2 signal modulators, primary screen, NOX inhibitor project, cell-based, HEK293-NOX5, Amplex Red fluorescence (AID 1161); conditions: HEK293-NOX5, ionomycin, 45 min, higher = more signal
# Sequence of NADPH oxidase 5 (Homo sapiens) (Q96PH1 whole entry, looked up): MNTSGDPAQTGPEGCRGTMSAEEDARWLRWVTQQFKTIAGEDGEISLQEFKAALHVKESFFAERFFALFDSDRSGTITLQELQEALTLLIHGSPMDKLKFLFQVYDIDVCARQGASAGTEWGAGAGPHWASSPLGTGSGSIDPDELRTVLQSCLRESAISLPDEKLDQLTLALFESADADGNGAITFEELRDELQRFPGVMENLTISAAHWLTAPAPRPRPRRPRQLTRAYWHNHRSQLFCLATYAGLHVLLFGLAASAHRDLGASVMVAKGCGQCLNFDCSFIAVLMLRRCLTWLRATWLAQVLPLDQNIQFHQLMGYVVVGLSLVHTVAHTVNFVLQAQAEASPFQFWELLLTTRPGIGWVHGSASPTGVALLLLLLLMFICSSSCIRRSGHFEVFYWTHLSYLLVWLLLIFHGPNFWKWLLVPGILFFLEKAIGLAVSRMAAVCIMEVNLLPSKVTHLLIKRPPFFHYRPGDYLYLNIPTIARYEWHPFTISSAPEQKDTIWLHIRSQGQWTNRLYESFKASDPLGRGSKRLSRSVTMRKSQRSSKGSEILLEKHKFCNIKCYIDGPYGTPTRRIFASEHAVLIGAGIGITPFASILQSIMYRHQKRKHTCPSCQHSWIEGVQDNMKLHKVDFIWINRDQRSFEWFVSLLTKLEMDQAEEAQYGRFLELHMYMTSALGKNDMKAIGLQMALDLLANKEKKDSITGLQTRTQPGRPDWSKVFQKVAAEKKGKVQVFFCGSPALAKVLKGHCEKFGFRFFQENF
# Sequence of NADPH oxidase 2 (Homo sapiens) (P04839 whole entry, looked up): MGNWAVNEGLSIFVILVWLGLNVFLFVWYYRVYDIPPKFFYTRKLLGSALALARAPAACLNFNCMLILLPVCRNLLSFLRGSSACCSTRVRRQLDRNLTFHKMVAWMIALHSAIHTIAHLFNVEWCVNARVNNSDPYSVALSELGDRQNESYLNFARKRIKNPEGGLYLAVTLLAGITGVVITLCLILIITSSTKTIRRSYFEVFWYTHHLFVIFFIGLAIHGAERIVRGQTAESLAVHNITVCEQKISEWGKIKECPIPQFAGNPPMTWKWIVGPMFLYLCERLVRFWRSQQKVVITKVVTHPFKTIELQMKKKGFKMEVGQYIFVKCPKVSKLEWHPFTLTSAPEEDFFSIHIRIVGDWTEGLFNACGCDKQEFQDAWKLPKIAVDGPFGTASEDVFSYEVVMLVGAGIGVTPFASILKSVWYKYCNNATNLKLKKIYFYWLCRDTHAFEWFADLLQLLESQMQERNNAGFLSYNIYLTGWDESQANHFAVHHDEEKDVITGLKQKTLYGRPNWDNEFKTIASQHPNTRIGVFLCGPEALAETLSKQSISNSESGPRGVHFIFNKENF
# Sequence of NADPH oxidase 4 (Homo sapiens) (Q9NPH5 whole entry, looked up): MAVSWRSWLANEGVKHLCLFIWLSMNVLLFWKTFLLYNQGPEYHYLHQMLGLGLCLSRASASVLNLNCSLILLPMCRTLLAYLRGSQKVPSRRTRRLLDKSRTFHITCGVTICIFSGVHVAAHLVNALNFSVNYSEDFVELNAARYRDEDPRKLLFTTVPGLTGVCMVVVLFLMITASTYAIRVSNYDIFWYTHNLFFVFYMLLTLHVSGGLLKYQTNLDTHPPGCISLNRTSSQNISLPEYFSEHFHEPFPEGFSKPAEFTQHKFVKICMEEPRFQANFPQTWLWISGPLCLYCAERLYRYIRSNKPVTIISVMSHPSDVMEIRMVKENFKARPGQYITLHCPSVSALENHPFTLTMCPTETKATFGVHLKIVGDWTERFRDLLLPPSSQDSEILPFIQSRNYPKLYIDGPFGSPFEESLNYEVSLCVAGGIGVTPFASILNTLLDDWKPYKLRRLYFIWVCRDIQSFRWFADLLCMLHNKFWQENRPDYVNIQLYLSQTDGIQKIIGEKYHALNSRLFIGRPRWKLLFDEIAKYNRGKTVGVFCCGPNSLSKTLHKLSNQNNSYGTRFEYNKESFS
# Sequence of Torsin-1A (Homo sapiens) (O14656 whole entry, looked up): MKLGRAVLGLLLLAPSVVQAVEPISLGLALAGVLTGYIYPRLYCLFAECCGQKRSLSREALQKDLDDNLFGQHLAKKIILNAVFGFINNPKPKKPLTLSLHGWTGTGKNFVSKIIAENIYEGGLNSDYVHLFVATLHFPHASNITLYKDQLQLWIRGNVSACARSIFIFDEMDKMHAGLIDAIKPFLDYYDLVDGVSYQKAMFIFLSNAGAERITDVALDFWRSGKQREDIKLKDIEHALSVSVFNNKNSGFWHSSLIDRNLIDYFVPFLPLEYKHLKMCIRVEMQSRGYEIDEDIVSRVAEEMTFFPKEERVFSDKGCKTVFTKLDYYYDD
# Sequence of Streptavidin (Streptomyces avidinii) (P22629 whole entry, looked up): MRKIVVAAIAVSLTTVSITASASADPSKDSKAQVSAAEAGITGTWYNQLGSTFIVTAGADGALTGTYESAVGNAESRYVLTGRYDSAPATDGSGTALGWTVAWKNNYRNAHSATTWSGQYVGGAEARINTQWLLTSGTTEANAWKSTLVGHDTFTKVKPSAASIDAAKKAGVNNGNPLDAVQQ
Compound,composite z-score [1],z-score [2],z-score [3],z-score [4],z-score [5],composite z-score [6],composite z-score [7],composite z-score (Torsin-1A (Homo sapiens) [8]),composite z-score (Torsin-1A (Homo sapiens) [9]),composite z-score [10],z-score [11],composite z-score [12],z-score [13],z-score [14],z-score [15],z-score [16],z-score [17],z-score [18],z-score [19],z-score [20]
NC(=O)[C@]1(Cc2ccccc2)N=C(c2ccc(OCCCO)cc2)O[C@@H]1c1ccccc1,0.0788,-2.3 (inactive),-0.783 (inactive),5.59 (inactive),1.49 (inactive),0.452,0.0872,-0.783,-0.0179,-0.955,-0.465 (inactive),0.351,26.5 (active),15.6 (active),0.531 (inactive),2.19 (inactive),-0.0349,-0.273 (inactive),-0.228 (inactive),0.575
CCCC[C@H]1OB(O)C[C@H]2C1=C(COc1ccccc1)C[C@H]1C(=O)N(Cc3ccccc3)C(=O)[C@H]12,-0.0155,-1.72 (inactive),-0.375 (inactive),1.13 (inactive),-0.208 (inactive),1.49,-0.0136,-0.518,0.106,1.76,-0.288 (inactive),0.179,6.03 (inactive),1.38 (inactive),0.0146 (inactive),0.475 (inactive),-0.056,-0.0336 (inactive),0.143 (inactive),0.245
CS(=O)(=O)CCOC(=O)C1=CC(c2ccc(CO)cc2)=CC(c2cccs2)N(Cc2cccc(OC(F)(F)F)c2)C=C1C(=O)OCCS(C)(=O)=O (stereo not given),0.104,-3.67 (inactive),0.676 (inactive),0.695 (inactive),-2.12 (inactive),1.72,0.0047,1.45,0.543,0.75,-2.86 (inactive),0.0575,14.8 (active),4.37 (inactive),0.869 (inactive),1.95 (inactive),0.158,-2.07 (inactive),-1.09 (inactive),-2.37
COCCn1c(C(=O)N(C)C)cc2c1C[C@H]1CN(C(=O)c3ccccc3)[C@@](Cc3ccc(F)cc3)(C(=O)OC)[C@@H]21,0.304,-0.394 (inactive),-0.191 (inactive),-0.947 (inactive),-0.578 (inactive),0.45,-0.12,0.249,0.0952,-0.0212,0.118 (inactive),0.211,0.666 (inactive),-0.34 (inactive),-0.0451 (inactive),0.397 (inactive),-0.17,0.395 (inactive),0.211 (inactive),-1.69
C=C(COC)C(=O)CC[C@H](OC(=O)c1cccnc1)c1ccccc1OCCO,0.112,-2.22 (inactive),-0.201 (inactive),5.43 (inactive),9.65 (active),0.279,0.0705,0.519,0.698,1.63,0.0928 (inactive),0.473,8.77 (active),0.805 (inactive),0.0448 (inactive),0.307 (inactive),-0.283,-2.86 (inactive),0.0432 (inactive),-1.26
COC(=O)c1c2oc(c1C(=O)OC)C(=O)N[C@H](Cc1ccccc1)Cn1nncc1C1(CCCCC1)NC(=O)N[C@H](CO)CC2,0.159,-0.11 (inactive),-0.318 (inactive),1.75 (inactive),0.154 (inactive),0.412,0.0154,-0.0688,-0.0459,0.798,1.74 (inactive),-0.237,5.12 (inactive),1.58 (inactive),0.52 (inactive),0.628 (inactive),0.14,-2.86 (inactive),-2.14 (inactive),-3.47
C=CCC(OC(C)=O)[C@@H]1[C@@H](N(Cc2cc3ccccc3o2)C(=O)c2ccc(C)cc2)c2cc(OCCCO)ccc2N1C(=O)c1ccc(-c2ccccc2)cc1 (stereo not given in full),-0.221,-2.92 (inactive),-2.16 (inactive),2.76 (inactive),-1.12 (inactive),0.0073,0.295,0.308,-0.264,0.158,1.33 (inactive),-0.519,1.8 (inactive),0.345 (inactive),-1.06 (inactive),0.115 (inactive),4.08,-1.59 (inactive),0.768 (inactive),2.25
